A number with no mark means an inactive call. Inconclusive results are not listed. Activity calls are given as the source filed them. Unless noted, calls follow the shape of the dose curve; as a rule, active = well fitted curve in the direction sought with a large enough effect; inconclusive = small, poorly fitted or top-dose-only effect, or another doubt; inactive = no such curve, though single readings can be large; an effect the other way counts as inactive or inconclusive. Where only a bound is given, the exact number is not on record here.

The values that follow come from PubChem BioAssay (NCATS).

In test [1] the target is Lysosomal acid glucosylceramidase (Homo sapiens) (UniProt P04062). As to the kind of experiment: Glucocerebrosidase-p2 (AID 348; in the data active = potency below about 10 µM; also: potency is read from the fitted curve at half-maximal effect). Particulars: purified GBA, blue fluorogenic substrate, 40 min. A digest of the protocol: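 Normal human glucocerebrosidase (0.2 nM) with blue fluorogenic substrate (80 uM final) in citrate/phosphate pH 5.9 with 10mM sodium taurocholate, 0.01% tween-20; 40 min RT, NaOH/glycine stop; fluorescence Ex 365/Em 440; AC50 from a titration from 0.6 nM upwards.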

The nature of test [2]: AP1 Signaling Pathway (AID 357; active = well fitted curve in either direction with a large enough effect, not every such curve was filed as active;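 also: ME-180 reporter cells stimulated with EGF at its EC50 level; % is scaled to controls: 0 for no effect and ±100 for the full control effect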). Conditions: ME-180 AP-1-bla reporter, EGF-induced, beta-lactamase ratio, 5 h; at 7.69 µM (top of the series) unless noted. A digest of the protocol:
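AP-1-bla ME-180 cells, Opti-MEM + 0.5% dialyzed FBS, plated overnight 37 °C. Cpd titration + EC50 EGF, 5 h 37 °C. CCF4 2.5 h RT; ex 405, em 460/530 ratio → %activity, AC50.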

In test [3] the target is Cytochrome P450 1A2 (Homo sapiens) (UniProt P05177). In words: p450-cyp1a2 (AID 410; calls by dose curve; also: potency is read from the fitted curve at half-maximal effect). Conditions: recombinant CYP1A2, luciferin-ME demethylation, luminescence; series mostly up to 57 µM. In a few lines: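 20nM CYP1A2, 100uM Luciferin-ME (=Km), 100mM KPO4; cpd 10 min RT; +NADPH regen, 60 min RT; stop/detect 20 min; luminescence. Normalized to furafylline 57 uM = full inhibition.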

A short description of test [4]: NFAT Signaling Pathway (AID 444; active = well fitted curve in either direction with a large enough effect, not every such curve was filed as active;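 also: carbachol stimulus at about its EC50 of 1 µM final; % is scaled to controls: 0 for no effect and ±100 for the full control effect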). Particulars: Jurkat NFAT-bla M1, carbachol, beta-lactamase ratio, 5 h; at 7.69 µM (top of the series) unless noted. In a few lines:
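Jurkat cells with NFAT-driven β-lactamase reporter and co-expressed M1 receptor, stimulated with carbachol (final 1 uM, ~EC50), compound titration, 5 h at 37 °C. CCF4 loaded 1 h at RT; 460/530 nm ratio gave %activity and AC50.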

Test [5] is described as follows: Stat Signaling Pathway (AID 446; active = well fitted curve in either direction with a large enough effect, not every such curve was filed as active;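 also: ME-180 cervical cancer cells given 40 pM IL-6 alongside compound; SIE-controlled beta-lactamase reporter measured as 460/530 nm FRET emission ratio; % is scaled to controls: 0 for no effect and ±100 for the full control effect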). Particulars: ME-180 (cervical carcinoma) SIE beta-lactamase reporter, IL-6 stimulated, 5 h; at 7.69 µM (top of the series) unless noted. In a few lines: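 Compound effects on IL-6-induced STAT reporter activity were measured in ME-180 cells. After overnight culture, cells were co-treated with 40 pM IL-6 for 5 hrs before beta-lactamase substrate loading at room temperature.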

Test [6] has as its target Glucocorticoid receptor (Homo sapiens) (UniProt P04150). In words: GR-GFP Redistribution (AID 450;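 active = compounds whose dose series gives a full or clear partial fitted curve of increased nuclear translocation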; also: potency is read from the fitted curve at half-maximal effect). Conditions: U2OS GR-GFP nuclear translocation, laser cytometry, 2 h.
Test [7] has the same target. In words: GR-EFC Redistribution (AID 451; calls by dose curve; also: potency is read from the fitted curve at half-maximal effect). Conditions: CHO-K1 GR-EFC translocation, beta-gal luminescence, 2 h. A digest of the protocol:
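CHO-K1 cells expressing nuclear EA and GR-ED fragments of b-gal; compounds titrated up to 46 uM final, 2 h at 37 C. GR nuclear translocation read as complemented b-gal luminescence after 1 h RT detection.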

Test [8] has as its target Mitogen-activated protein kinase 10 (Mus musculus) (UniProt Q61831). In words: JNK3 AlphaScreen Assay (AID 530; active = well fitted curve in either direction with a large enough effect, not every such curve was filed as active;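 also: kinase came from lysate of stimulated human HepG2 cells; signal reports phosphorylation of biotinylated GST-cJun 1-79 at Ser73 with 10 µM ATP; % is scaled to controls: 0 for no effect and ±100 for the full control effect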). Conditions: JNK3 lysate, c-Jun phosphorylation; series mostly up to 57.1 µM. In a few lines: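 HepG2 lysate (IL-1b/TNFa pre-activated) + biotin-GST-cJun 1-79 + anti-pSer73 cJun; cpd titration, 15 min RT; ATP 10 uM start; Tris pH 7.6, MgCl2, DTT, vanadate; beads in EDTA buffer; AlphaScreen.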
Background: Alpha assays give light when donor and acceptor beads are brought close together.

Test [9] has as its target 3',5'-cyclic-AMP phosphodiesterase 4B (Homo sapiens) (UniProt Q07343). In words: qHTS Assay for Inhibitors of PDE-IV (AID 607; active = well fitted activation curve with a large enough effect in the main read-out, with a control signal flat, not every such curve was filed as active; also: % of control where 0% means no effect). Particulars: HEK293 ACTOne CNG channel cells, membrane potential fluorescence; series mostly up to 22.9 µM. In a few lines: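 ACTOne HEK293 cells carry a modified cAMP-gated CNG channel and express endogenous PDE4; plated 1000 cells/well, compounds up to 22.9 uM final. Membrane-potential dye fluorescence (ex 535/em 590) was read; parental cells received 10 uM forskolin + 100 uM RO 20-1724.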
(Quantitative high-throughput screening tests each substance at several concentrations.)

In test [10] the target is Cytochrome P450 3A4 (Homo sapiens) (UniProt P08684). As to the kind of experiment: qHTS Assay for Inhibitors and Substrates of Cytochrome P450 3A4 (AID 884). Also: potency is read from the fitted curve at half-maximal effect; nearly all actives have a fitted effect of over 50% in size. Conditions: recombinant CYP3A4, Luciferin-PPXE luminescence; series mostly up to 57.1 µM. In a few lines: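 Luminescent readout of luciferin produced by CYP3A4 (20 nM) dealkylation of Luciferin-PPXE, 25 uM (its KM). NADPH-driven reaction ran 60 min at RT after 10 min compound preincubation; data scaled to 57 uM ketoconazole as 100% inhibition.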

Test [11] shares this target. As to the kind of experiment: qHTS Assay for Activators of Cytochrome P450 3A4 (AID 885). Also: nearly all actives have a fitted effect of over 65% in size. Conditions: recombinant CYP3A4, Luciferin-PPXE luminescence, 60 min; series mostly up to 57.1 µM. A digest of the protocol: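 CYP3A4 activity: Luciferin-PPXE O-dealkylation, 25uM substrate, 200mM KPO4, RT throughout. Read-out is luciferase luminescence; higher values reflect activation.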

The target in test [12] is Cytochrome P450 2C19 (Homo sapiens) (UniProt P33261). As to the kind of experiment: qHTS Assay for Inhibitors and Substrates of Cytochrome P450 2C19 (AID 899). Also: potency is read from the fitted curve at half-maximal effect; nearly all actives have a fitted effect of over 60% in size. Conditions: recombinant CYP2C19, luciferin-H EGE luminescence; series mostly up to 57.1 µM. In a few lines:
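Luminescent read-out of luciferin formed from Luciferin-H EGE (10uM, equal to KM). Enzyme 5nM in 50mM KPO4; compound added, 10 min at 37C, then NADPH regenerating system for 60 min at 37C. Full inhibition defined by 57uM ketoconazole.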

The target in test [13] is Dual specificity protein kinase CLK4 (Homo sapiens) (UniProt Q9HAZ1). As to the kind of experiment: qHTS Assay for Inhibitors of CDC-like Kinase 4 (Kinase-Glo Assay) (AID 1770). Also: nearly all actives have a fitted effect of over 65% in size. Also: potency is read from the fitted curve at half-maximal effect. Conditions: recombinant Clk4, Kinase-Glo ATP depletion luminescence; series mostly up to 66.7 µM. In a few lines:
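Substrate mix (RS peptide 100 uM, ATP 1 uM) dispensed, compound pinned in, then Clk4 added to 25 nM final. Incubated 4.5 h at RT; Kinase-Glo reagent added, luminescence read after 5 min.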

Test [14] shares this target. In words: qHTS Assay for Inhibitors of CDC-like Kinase 4 (ADP-Glo Assay) (AID 1771). Also: nearly all actives have a fitted effect of over 70% in size. Also: potency is read from the fitted curve at half-maximal effect. Conditions: recombinant CLK4, ADP-Glo luminescence; series mostly up to 80 µM. A digest of the protocol: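 25 nM Clk4, 100 uM RS peptide, 1 uM ATP (final); 2 mM MgCl2, 0.5 mM EGTA, 2.5 mM DTT, 0.01% Triton X-100; 1 hr RT. ADP-Glo readout: ATP depletion 45 min, conversion/luciferase 30 min, luminescence.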

For test [15] the target is unchanged. As to the kind of experiment: qHTS Assay for Inhibitors of CDC-like Kinase 4 (ADP-FP Assay) (AID 1795). Also: nearly all actives have a fitted effect of over 60% in size. Also: potency is read from the fitted curve at half-maximal effect. Conditions: Transcreener ADP fluorescence polarization; series mostly up to 50 µM. In a few lines: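 Clk4 6.25 nM; RS peptide 100 uM; ATP 1 uM; 25 mM Tris pH 7.5, 10 mM MgCl2; 1 h reaction. ADP detected via antibody/orange tracer FP displacement; TG003 positive control.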

The target of test [16] is Ubiquitin carboxyl-terminal hydrolase 1 (Homo sapiens) (UniProt O94782). As to the kind of experiment: Inhibitors of USP1/UAF1: Pilot qHTS (AID 504865). Also: nearly all actives have a fitted effect of over 35% in size. Also: potency is read from the fitted curve at half-maximal effect. Particulars: purified USP1/UAF1, Ub-rhodamine cleavage fluorescence; series mostly up to 54.9 µM. In a few lines:
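In 50mM HEPES pH 7.8 containing 0.5mM EDTA, 1mM TCEP, 0.1 mg/ml BSA and 0.01% Tween-20, 1nM USP1/UAF1 is exposed to compound for 15 min, then Ub-Rho (150nM final) is added and fluorescence is read over time.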

A short description of test [17]: Primary qHTS for small molecule stabilizers of the endoplasmic reticulum resident proteome: Secreted ER Calcium Modulated Protein (SERCaMP) assay (AID 1508630). Also: % is scaled to controls: 0 for no effect and ±100 for the full control effect. Particulars: SH-SY5Y GLuc-SERCaMP (Gaussia luciferase released on ER calcium loss) secretion, thapsigargin, luminescence; series mostly up to 38.4 µM. A digest of the protocol: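 The SH-SY5Y reporter protocol was run at 3 concentrations up to 38.3 uM (primary) or 11 concentrations (follow-up): 16 h compound, 100 nM thapsigargin for 4 h, then extracellular luciferase luminescence.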

Test [18] concerns the target Cytochrome P450 2C9 (Homo sapiens) (UniProt P11712). In words: qHTS Assay for Inhibitors and Substrates of Cytochrome P450 2C9 (AID 883). Also: potency is read from the fitted curve at half-maximal effect; nearly all actives have a fitted effect of over 60% in size. Conditions: recombinant CYP2C9, luciferin-H luminescence, 60 min; series mostly up to 57.1 µM. A digest of the protocol:
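10nM CYP2C9 + 100uM Luciferin-H (=KM), 25mM KPO4; cpd 10 min 37C; NADPH regen, 60 min 37C; stop/detect with P450 Glo-Buffer 20 min; luminescence. Norm. to 57uM sulphaphenazole as full inhibition.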

Sequence of Glucocorticoid receptor (Homo sapiens) (P04150 whole entry, looked up): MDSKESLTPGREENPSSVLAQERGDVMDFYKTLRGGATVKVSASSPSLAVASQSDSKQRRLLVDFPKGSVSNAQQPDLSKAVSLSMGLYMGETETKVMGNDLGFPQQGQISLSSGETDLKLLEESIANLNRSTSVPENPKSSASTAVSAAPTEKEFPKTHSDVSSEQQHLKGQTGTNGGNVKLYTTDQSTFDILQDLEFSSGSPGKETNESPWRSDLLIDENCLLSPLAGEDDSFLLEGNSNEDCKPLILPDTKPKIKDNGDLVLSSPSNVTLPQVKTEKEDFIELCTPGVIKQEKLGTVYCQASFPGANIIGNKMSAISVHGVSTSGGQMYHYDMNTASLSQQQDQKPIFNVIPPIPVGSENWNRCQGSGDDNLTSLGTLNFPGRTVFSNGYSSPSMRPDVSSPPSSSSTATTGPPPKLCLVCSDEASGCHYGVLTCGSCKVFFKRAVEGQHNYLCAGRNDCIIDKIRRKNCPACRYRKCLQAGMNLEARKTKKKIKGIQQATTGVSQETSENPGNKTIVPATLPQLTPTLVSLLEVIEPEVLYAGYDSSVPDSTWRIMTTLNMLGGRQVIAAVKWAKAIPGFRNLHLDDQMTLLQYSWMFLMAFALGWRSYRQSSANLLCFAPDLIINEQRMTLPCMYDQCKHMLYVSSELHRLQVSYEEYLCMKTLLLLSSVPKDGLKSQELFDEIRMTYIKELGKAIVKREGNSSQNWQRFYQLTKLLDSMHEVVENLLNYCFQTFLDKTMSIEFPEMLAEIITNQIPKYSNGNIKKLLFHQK
Sequence of Cytochrome P450 3A4 (Homo sapiens) (P08684 whole entry, looked up): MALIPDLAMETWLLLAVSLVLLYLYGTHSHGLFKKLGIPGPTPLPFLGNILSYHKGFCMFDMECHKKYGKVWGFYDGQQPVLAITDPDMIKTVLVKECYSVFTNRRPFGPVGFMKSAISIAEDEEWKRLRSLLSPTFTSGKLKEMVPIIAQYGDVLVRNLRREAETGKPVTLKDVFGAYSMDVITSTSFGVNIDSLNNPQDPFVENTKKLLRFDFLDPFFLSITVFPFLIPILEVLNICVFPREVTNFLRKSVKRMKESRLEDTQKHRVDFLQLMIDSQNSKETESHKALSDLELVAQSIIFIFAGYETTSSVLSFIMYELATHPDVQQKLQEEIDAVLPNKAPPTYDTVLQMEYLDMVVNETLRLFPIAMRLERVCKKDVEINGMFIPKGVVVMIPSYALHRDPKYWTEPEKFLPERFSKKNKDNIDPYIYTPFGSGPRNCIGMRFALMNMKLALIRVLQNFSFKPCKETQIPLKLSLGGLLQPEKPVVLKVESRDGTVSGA
Sequence of 3',5'-cyclic-AMP phosphodiesterase 4B (Homo sapiens) (Q07343 whole entry, looked up): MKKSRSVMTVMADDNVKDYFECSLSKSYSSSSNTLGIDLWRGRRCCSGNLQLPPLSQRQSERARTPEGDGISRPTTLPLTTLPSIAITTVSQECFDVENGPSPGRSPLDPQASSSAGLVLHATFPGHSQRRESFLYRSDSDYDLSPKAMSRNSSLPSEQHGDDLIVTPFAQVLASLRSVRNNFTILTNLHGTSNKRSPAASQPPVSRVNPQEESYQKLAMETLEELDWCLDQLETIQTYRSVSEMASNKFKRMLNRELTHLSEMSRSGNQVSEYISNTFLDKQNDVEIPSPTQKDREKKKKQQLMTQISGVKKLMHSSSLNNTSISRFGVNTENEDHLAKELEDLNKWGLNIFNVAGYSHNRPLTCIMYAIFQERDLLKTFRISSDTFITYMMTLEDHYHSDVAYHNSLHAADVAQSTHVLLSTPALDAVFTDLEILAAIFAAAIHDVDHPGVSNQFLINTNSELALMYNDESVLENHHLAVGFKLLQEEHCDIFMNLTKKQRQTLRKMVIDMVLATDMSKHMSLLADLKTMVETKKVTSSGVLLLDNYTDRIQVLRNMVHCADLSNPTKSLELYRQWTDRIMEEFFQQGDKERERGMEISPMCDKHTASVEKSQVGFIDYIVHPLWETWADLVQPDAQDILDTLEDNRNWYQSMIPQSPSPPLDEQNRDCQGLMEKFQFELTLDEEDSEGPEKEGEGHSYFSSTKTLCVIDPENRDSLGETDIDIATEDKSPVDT
Sequence of Cytochrome P450 1A2 (Homo sapiens) (P05177 whole entry, looked up): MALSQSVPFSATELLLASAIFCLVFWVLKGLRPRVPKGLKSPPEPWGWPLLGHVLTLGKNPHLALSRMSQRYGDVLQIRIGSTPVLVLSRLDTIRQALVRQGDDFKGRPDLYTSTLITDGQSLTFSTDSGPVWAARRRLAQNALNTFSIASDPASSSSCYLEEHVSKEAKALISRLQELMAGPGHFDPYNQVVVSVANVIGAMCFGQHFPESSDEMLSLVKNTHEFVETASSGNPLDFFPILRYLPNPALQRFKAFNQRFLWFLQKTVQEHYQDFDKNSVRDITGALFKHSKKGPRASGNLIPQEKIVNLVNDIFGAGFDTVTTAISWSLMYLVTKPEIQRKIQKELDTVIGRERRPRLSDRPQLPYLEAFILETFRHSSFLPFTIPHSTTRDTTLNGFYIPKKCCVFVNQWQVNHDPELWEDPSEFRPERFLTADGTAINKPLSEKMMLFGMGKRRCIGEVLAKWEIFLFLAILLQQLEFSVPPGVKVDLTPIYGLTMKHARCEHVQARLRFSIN
Sequence of Dual specificity protein kinase CLK4 (Homo sapiens) (Q9HAZ1 whole entry, looked up): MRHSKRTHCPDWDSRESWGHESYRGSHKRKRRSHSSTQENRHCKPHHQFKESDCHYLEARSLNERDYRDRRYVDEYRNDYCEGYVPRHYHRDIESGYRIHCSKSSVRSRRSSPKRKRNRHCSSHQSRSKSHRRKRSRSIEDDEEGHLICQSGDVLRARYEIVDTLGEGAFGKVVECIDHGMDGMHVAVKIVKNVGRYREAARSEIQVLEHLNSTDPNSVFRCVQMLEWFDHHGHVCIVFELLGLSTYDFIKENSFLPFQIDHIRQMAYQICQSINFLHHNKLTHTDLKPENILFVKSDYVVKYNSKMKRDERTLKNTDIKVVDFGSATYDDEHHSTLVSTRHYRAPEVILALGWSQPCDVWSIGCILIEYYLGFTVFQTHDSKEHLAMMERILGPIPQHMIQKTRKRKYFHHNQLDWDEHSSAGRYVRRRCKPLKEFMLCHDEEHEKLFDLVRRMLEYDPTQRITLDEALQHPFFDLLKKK
Sequence of Lysosomal acid glucosylceramidase (Homo sapiens) (P04062 whole entry, looked up): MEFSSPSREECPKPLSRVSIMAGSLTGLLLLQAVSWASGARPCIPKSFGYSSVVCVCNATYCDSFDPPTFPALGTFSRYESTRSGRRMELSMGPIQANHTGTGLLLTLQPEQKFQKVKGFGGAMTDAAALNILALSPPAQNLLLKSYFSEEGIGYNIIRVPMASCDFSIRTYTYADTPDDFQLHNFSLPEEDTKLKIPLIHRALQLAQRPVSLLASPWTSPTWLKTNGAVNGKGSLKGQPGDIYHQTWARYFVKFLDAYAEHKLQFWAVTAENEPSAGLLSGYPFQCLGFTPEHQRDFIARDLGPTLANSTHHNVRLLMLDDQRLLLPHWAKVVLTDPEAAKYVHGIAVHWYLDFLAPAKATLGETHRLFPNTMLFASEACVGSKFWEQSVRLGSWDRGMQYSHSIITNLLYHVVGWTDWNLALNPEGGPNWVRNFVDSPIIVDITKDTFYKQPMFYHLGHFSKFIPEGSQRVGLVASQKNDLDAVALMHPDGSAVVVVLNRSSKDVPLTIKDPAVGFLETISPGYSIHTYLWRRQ
Sequence of Ubiquitin carboxyl-terminal hydrolase 1 (Homo sapiens) (O94782 whole entry, looked up): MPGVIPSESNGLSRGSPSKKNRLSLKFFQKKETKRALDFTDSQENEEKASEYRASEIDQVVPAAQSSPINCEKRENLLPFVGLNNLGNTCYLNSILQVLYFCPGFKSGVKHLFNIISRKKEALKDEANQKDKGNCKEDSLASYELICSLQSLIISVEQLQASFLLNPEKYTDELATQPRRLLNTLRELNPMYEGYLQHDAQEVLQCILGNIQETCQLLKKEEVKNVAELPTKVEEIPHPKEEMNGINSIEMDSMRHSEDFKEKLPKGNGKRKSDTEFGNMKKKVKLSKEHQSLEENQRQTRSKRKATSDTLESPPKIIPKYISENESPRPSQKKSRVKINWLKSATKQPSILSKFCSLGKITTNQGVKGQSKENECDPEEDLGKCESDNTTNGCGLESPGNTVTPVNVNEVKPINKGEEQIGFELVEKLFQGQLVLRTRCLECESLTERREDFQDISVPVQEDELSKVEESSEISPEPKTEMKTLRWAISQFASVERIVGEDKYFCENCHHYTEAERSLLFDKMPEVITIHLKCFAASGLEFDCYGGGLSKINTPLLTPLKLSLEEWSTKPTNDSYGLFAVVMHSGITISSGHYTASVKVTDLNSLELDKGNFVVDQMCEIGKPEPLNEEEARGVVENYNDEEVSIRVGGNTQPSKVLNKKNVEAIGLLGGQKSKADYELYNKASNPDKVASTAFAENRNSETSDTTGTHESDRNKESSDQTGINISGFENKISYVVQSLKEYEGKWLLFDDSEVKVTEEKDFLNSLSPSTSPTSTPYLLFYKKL
Sequence of Cytochrome P450 2C19 (Homo sapiens) (P33261 whole entry, looked up): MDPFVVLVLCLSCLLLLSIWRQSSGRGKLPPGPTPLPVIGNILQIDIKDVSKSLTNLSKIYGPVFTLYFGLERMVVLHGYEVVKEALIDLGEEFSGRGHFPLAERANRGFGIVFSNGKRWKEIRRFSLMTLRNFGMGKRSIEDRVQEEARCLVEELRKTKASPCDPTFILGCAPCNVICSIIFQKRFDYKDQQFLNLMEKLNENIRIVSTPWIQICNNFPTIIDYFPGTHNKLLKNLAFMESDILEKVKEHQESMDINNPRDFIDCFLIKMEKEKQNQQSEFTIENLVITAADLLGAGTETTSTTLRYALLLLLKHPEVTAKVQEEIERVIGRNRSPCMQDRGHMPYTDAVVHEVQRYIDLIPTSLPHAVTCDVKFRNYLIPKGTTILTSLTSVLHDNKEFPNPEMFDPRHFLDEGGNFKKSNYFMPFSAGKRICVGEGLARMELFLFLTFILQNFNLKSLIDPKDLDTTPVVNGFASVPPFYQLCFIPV

Take `COc1ccccc1CNc1ccnc(-c2cccc(C#N)c2)n1`: the Potency in [1] is above 11.4 µM; in test [3], 0.794 µM (active); in [6], above 46 µM; in test [7], above 46 µM; in test [10], 3.98 µM (active); in test [12] it was 3.98 µM (active). Besides, the Potency in test [13] was 7.94 µM (active); in [14], 7.94 µM (active); in [15], 3.16 µM (active). Further, the activity change, negative = inhibition was -13.8% in [2] and 8.07% in [4]. For the same compound, the activity, negative = inhibition in test [5] is -11.8%. In addition, the Potency entry in test [8], in [9], in [11] and in test [16] was “inactive” in each case. The result in [17] was inactive.
As to `COc1ccc(-n2c(=O)c(-c3cccc(Cl)c3)nc3cncnc32)cc1`, the Potency in [1] is above 11.4 µM; in test [3], 1 µM (active); in test [6], above 9.22 µM; in test [7], above 46 µM. Besides, the activity change, negative = inhibition in test [2] was -20.5%; in [4] it was -14.1%. Also, the activity, negative = inhibition in test [5] is -4.36%. Also, the Potency entry in [8], in test [9], in [11], in test [13], in test [14] and in [15] was “inactive” each time. Moreover, the Potency result in test [16] is “inactive”. For the same compound, the outcome in [17] was inactive.
On to `CS(=O)(=O)Nc1cccc(-c2cncnc2NCc2ccccc2)c1`, for which the Potency is above 11.4 µM in [1]; 25.1 µM (active) in [3]; above 46 µM in test [6]; above 46 µM in test [7]; 0.398 µM (active) in [18]; 0.631 µM (active) in [10]. Further, the figures for the activity change, negative = inhibition in test [2] and in test [4] were -1.31% and 3.36%, respectively. For the same compound, in test [5], the activity, negative = inhibition was -2.08%. The Potency result in [8], in [11], in test [13], in test [14], in [15] and in test [16] was “inactive” each time. Moreover, the outcome in test [17] was inactive.
As for `COc1ncc2nc(CCc3ccccc3)c(=O)n(CCc3ccccc3)c2n1`, the Potency in test [1] was above 11.4 µM; in test [3], 3.98 µM (active); in test [6] it was above 9.22 µM; in test [7], above 46 µM; in test [10], 3.16 µM (active); in test [12], 7.94 µM (active). For the same compound, the values for the activity change, negative = inhibition in test [2] and in test [4] were -0.194% and -0.888%, respectively. For the same compound, the activity, negative = inhibition in test [5] is -1.74%. Moreover, the Potency entry in test [8], in [11], in test [13], in [14], in test [15] and in test [16] was “inactive” each time. Besides, the outcome in test [17] was inactive.
Take `CNc1nc(-c2ccccc2C)nc2ccccc12`: the Potency in test [1] was 8.72 µM (active); in test [3], 0.501 µM (active); in test [6], above 46 µM; in test [7], above 46 µM; in test [13], 12.6 µM (active); in test [14] it was 12.6 µM (active). Besides, the Potency in test [15] was 14.1 µM (active). The activity change, negative = inhibition in [2] is 8.12%; in test [4], 3.1%. Besides, the activity, negative = inhibition in test [5] was 9%. For the same compound, the Potency entry in [8], in test [9], in test [11] and in test [16] was “inactive” throughout. In [17], the outcome was inactive.
`Cc1ccccc1-c1ccc2ncnc(NCc3cccs3)c2c1`: the Potency in test [1] was above 11.4 µM; in [3] it was 2.51 µM (active); in test [6], above 46 µM; in [7], above 46 µM; in [10] it was 3.98 µM (active); in test [13] it was 3.98 µM (active). In addition, the values for the Potency in test [14], in test [15] and in test [16] were 3.55 µM (active), 3.55 µM (active) and 14.1 µM (active), respectively. Further, the activity change, negative = inhibition in [2] is -9.99%; in [4], -15.8%. Also, the activity, negative = inhibition in test [5] is -13.1%. For the same compound, the Potency entry in test [8] and in test [11] was “inactive” in each case. Besides, the result in test [17] was inactive.
